Laboratory results taken from PubChem BioAssay (NCATS).
“And” between values parts separate entries of the source, which are not always exact repeats. Identical values can stand only once. Records with an inconclusive call do not appear. Where a structure was tested more than once in an assay, its records may differ in their call. The source made the active and inactive calls. Calls follow the shape of the dose curve; as a rule, active = well fitted curve in the direction sought with a large enough effect; inconclusive = small, poorly fitted or top-dose-only effect, or another doubt; inactive = no such curve, though single readings can be large; an effect the other way counts as inactive or inconclusive.

Experiments:
[1] = tested on: CRL-7250; experiment: Cytotoxic Profiling of Annotated Libraries Using Quantitative High-Throughput Screening (AID 1296008); details: Five cell lines viability, CellTiter-Glo ATP luminescence, 48-72 h; max response: stronger effect = lower value; also: nearly all actives have a fitted effect of over 60% in size
Outline: (§1)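 Cytotoxicity was measured as CellTiter-Glo ATP luminescence, read after 10 min at room temperature. Compound treatment of the cells lasted 48 or 72 hr at 37 degrees Celsius in a qHTS format.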

[2] = tested on: HEK293; experiment: as above; details: Five cell lines viability, CellTiter-Glo ATP luminescence, 48-72 h; max response: stronger effect = lower value
Outline: as §1

[3] = tested on: HaCat; experiment: as above; details: Five cell lines viability, CellTiter-Glo ATP luminescence, 48-72 h; max response: stronger effect = lower value
Outline: as §1

[4] = tested on: NIH3T3; experiment: as above; details: Five cell lines viability, CellTiter-Glo ATP luminescence, 48-72 h; max response: stronger effect = lower value
Outline: as §1

[5] = tested on: MCC-26; experiment: qHTS assay to identify novel small-molecules to repurpose for Merkel cell carcinoma treatment (AID 1296009); details: MCC and control cell lines, CellTiter-Glo viability, 72 h; series mostly up to 46 µM; also: nearly all actives have a fitted effect of over 60% in size
Outline: (§2)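 Cell viability measured by CellTiter-Glo following 72 hr compound treatment at 37 degree celsius, with NPC and MIPE libraries tested in 8- and 11-point concentration series.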

[6] = tested on: MKL-1; experiment: as above; details: MCC and control cell lines, CellTiter-Glo viability, 72 h; series mostly up to 46 µM
Outline: as §2

[7] = tested on: MKL-2; experiment: as above; details: MCC and control cell lines, CellTiter-Glo viability, 72 h; series mostly up to 46 µM
Outline: as §2

[8] = tested on: HeLa; experiment: Primary qHTS to identify gynecologic anti-cancer compounds using libraries of approved drugs and bioactive compounds (AID 1345084); details: Gynecologic cancer cell panel viability, ATPlite luminescence, 48 h; series mostly up to 57.5 µM; also: nearly all actives have a fitted effect of over 55% in size
Outline: (§3)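 Luminescence from the ATPlite ATP-monitoring reagent indicates viable cell number; lower signal means cytotoxicity. Cells received compound 16 h after seeding and were exposed for 48 h across five concentrations.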

[9] = tested on: KB-3-1; experiment: Cytotoxic Profiling of Annotated Libraries Using Quantitative High-Throughput Screening (AID 1296008); details: Five cell lines viability, CellTiter-Glo ATP luminescence, 48-72 h; max response: stronger effect = lower value; also: nearly all actives have a fitted effect of over 60% in size
Outline: as §1

[10] = tested on: MCC-13; experiment: qHTS assay to identify novel small-molecules to repurpose for Merkel cell carcinoma treatment (AID 1296009); details: MCC and control cell lines, CellTiter-Glo viability, 72 h; series mostly up to 46 µM; also: nearly all actives have a fitted effect of over 60% in size
Outline: as §2

[11] = tested on: UISO; experiment: as above; details: MCC and control cell lines, CellTiter-Glo viability, 72 h; series mostly up to 46 µM
Outline: as §2

[12] = tested on: WaGa; experiment: as above; details: MCC and control cell lines, CellTiter-Glo viability, 72 h; series mostly up to 46 µM
Outline: as §2

[13] = tested on: C33A; experiment: Primary qHTS to identify gynecologic anti-cancer compounds using libraries of approved drugs and bioactive compounds (AID 1345084); details: Gynecologic cancer cell panel viability, ATPlite luminescence, 48 h; series mostly up to 57.5 µM; also: nearly all actives have a fitted effect of over 55% in size
Outline: as §3

[14] = tested on: CAOV3; experiment: as above; details: Gynecologic cancer cell panel viability, ATPlite luminescence, 48 h; series mostly up to 57.5 µM
Outline: as §3

[15] = tested on: Es-2; experiment: as above; details: Gynecologic cancer cell panel viability, ATPlite luminescence, 48 h; series mostly up to 57.5 µM
Outline: as §3

[16] = tested on: Hek293T; experiment: as above; details: Gynecologic cancer cell panel viability, ATPlite luminescence, 48 h, control line for the selectivity index; series mostly up to 57.5 µM
Outline: as §3

[17] = tested on: HACAT; experiment: qHTS assay to identify novel small-molecules to repurpose for Merkel cell carcinoma treatment (AID 1296009); details: MCC and control cell lines, CellTiter-Glo viability, 72 h; at 44.8 µM (top of the series) unless noted; also: nearly all actives have a fitted effect of over 60% in size
Outline: as §2

[18] = tested on: CASKI; experiment: Primary qHTS to identify gynecologic anti-cancer compounds using libraries of approved drugs and bioactive compounds (AID 1345084); details: Gynecologic cancer cell panel viability, ATPlite luminescence, 48 h; series mostly up to 57.5 µM; also: nearly all actives have a fitted effect of over 55% in size
Outline: as §3

[19] = tested on: NIH3T3; experiment: qHTS assay to identify novel small-molecules to repurpose for Merkel cell carcinoma treatment (AID 1296009); details: MCC and control cell lines, CellTiter-Glo viability, 72 h; series mostly up to 44.8 µM; also: nearly all actives have a fitted effect of over 60% in size
Outline: as §2

[20] = tested on: HEK293T; experiment: as above; details: MCC and control cell lines, CellTiter-Glo viability, 72 h; at 44.8 µM (top of the series) unless noted
Outline: as §2
% is scaled to controls: 0 for no effect and ±100 for the full control effect; potency is read from the fitted curve at half-maximal effect.

C[C@@H](N)c1ccc(C(=O)Nc2ccnc3[nH]ccc23)cc1
inactive: max response [1] -24.2% | Potency [5] | Potency [6] | Potency [7]
active: Potency [2] 23.1 µM | Potency [3] 18.4 µM | Potency [4] 23.5 µM and 16.4 µM | Potency [8] 17.8 µM

Cc1ccc(C(=O)N(CCCN)[C@@H](c2nc3cc(Cl)ccc3c(=O)n2Cc2ccccc2)C(C)C)cc1
inactive: max response [1] -35.4% | max response [2] -91.6% | max response [4] -42.8% | Potency [11]
active: Potency [9] 0.0008 µM | Potency [10] 0.0296 µM

Cc1cc(OCCCS(C)(=O)=O)cc(C)c1-c1cccc(COc2ccc3c(c2)OC[C@H]3CC(=O)O)c1
active: Potency [2] 20.9 µM
inactive: max response [1] -33.3% | max response [3] -16.3% | max response [4] -18.7% | Potency [10] | Potency [5] | Potency [6]

O=C1CCCC(=O)C1C(=O)c1ccc(C(F)(F)F)cc1[N+](=O)[O-]
inactive: max response [1] -12.8% | max response [2] 0.204% | max response [9] 8.25% | max response [4] -10% | Potency [10] | Potency [5] | Potency [6] | Potency [7] | Potency [11] | Potency [12]

COc1ccc(-c2nc3ccc(C4=NNC(=O)CC4C)cc3[nH]2)cc1 (stereo not drawn)
active: Potency [2] 18.8 µM and 23.1 µM
17.8 µM (active) and inactive: Potency [14]
inactive: outcome [1] | max response [9] -4.82% | Potency [5] | Potency [13] | Potency [15] | Potency [16]

C[C@@H](NC(=O)c1ncnc(N)c1Cl)c1ncc(C(=O)Nc2cc(C(F)(F)F)c(Cl)cn2)s1
inactive: max response [1] -9.83% | outcome [3] | outcome [9] | max response [4] -5.83% and 1.58% | outcome [17] | Potency [10] | Potency [5] | Potency [6] | Potency [7] | Potency [11] | Potency [12] | Potency [13] | Potency [14] | Potency [18] | Potency [15] | Potency [8] | Potency [16]

CN(C)c1ccccc1CN1CCCN(Cc2ccccc2N(C)C)C1c1ccncc1
inactive: outcome [1] | outcome [3] | outcome [9] | max response [4] -1.17% | outcome [17] | Potency [10] | Potency [5] | Potency [6] | Potency [7] | Potency [11] | Potency [12]

C[C@@H]1CCO[C@H]2Cn3cc(C(=O)NCc4ccc(F)cc4F)c(=O)c(O)c3C(=O)N12
inactive: outcome [1] | outcome [3] | max response [9] -10.6% and -26.2% | max response [4] -1.73% | outcome [17] | Potency [10] | Potency [5] | Potency [11]
active: Potency [4] 20.6 µM

N#CC(=C1Nc2ccccc2S1)c1ccnc(OCc2ccc(CN3CCOCC3)cc2)n1
inactive: max response [1] 4.11% | outcome [3] inactive; activator | max response [9] -1.84% | max response [4] -8.13% | outcome [17] inactive; activator | Potency [10] | Potency [5]
active: Potency [6] 0.118 µM | Potency [7] 0.132 µM | Potency [11] 1.48 µM | Potency [12] 0.132 µM

CN(C)CCN(Cc1ccc(Cl)cc1)c1ccccn1
inactive: max response [1] 4.38% | outcome [3] | max response [9] -16.5% and 0.769% | max response [4] -1.04% | outcome [17] | Potency [10] | Potency [5] | Potency [6] | Potency [7] | Potency [11] | Potency [13] | Potency [14] | Potency [18] | Potency [15] | Potency [8] | Potency [16]

CCN1CCC(n2cc(CNc3cc(Cl)c4ncc(C#N)c(Nc5ccc(F)c(Cl)c5)c4c3)nn2)CC1
active: Potency [9] 18.4 µM
inactive: max response [1] -1.92% and -4.77% | max response [3] -29.2% and -4.6% | max response [4] 2.53% | outcome [4] | Potency [10] | Potency [5] | Potency [6] | Potency [19] | Potency [12] | Potency [13] | Potency [18] | Potency [15] | Potency [8] | Potency [16]

C=CC[N+]1([C@H]2C[C@H]3[C@@H]4CC[C@H]5C[C@H](O)[C@@H](N6CCOCC6)C[C@]5(C)[C@@H]4CC[C@]3(C)[C@H]2OC(C)=O)CCCC1
inactive: outcome [1] | outcome [3] | max response [9] 8.47% | max response [4] 4.84% | outcome [17] | Potency [10] | Potency [5] | Potency [6] | Potency [7] | Potency [11] | Potency [12]

C=C[C@@H]1CN2CCC1C[C@@H]2C(O)c1ccnc2ccc(OC)cc12 (stereo partly drawn)
inactive: outcome [1] | outcome [3] | max response [9] 7.83% | max response [4] 0.497% | outcome [17] | Potency [10] | Potency [5] | Potency [6] | Potency [7] | Potency [11] | Potency [12]

C[C@H](c1ccc(F)cc1CCCC(=O)O)N(c1cc(F)ccc1F)S(=O)(=O)c1ccc(Cl)cc1
inactive: max response [1] -0.7% and -8.45% | outcome [3] | max response [9] -5.45% and 4.45% | max response [4] -19.7% and 4.43% | outcome [17] | outcome [20] | Potency [10] | Potency [5] | Potency [6] | Potency [7] | Potency [11] | Potency [12] | Potency [13] | Potency [14] | Potency [18] | Potency [15] | Potency [8] | Potency [16]
